# Columns and labels:
# PIK4CB = tested on: T1, PIK4CB
# T1 construct: gene PI4KB
# 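Further: kd values determined as follow-up on hits from a single-replicate KINOMEscan panel screen.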
compound,measurement,setting,value
Cc1cccc(-c2nc(Nc3ccc4ncsc4c3)c3ccccc3n2)n1 [GW867588],Kd,PRKD1,16 nM
same,Kd,PRKD2,22 nM
O=c1cc(N2CCOCC2)nc2n(Cc3cccc(Cl)c3Cl)c(C3CC3)nn12 [GSK2358994],Kd,PIK3CB,0.94 nM
same,Kd,PIK3CD,820 nM
O=c1cc(N2CCOCC2)nc2n(Cc3cccc4ccccc34)ccn12 [GSK2333389],Kd,PIK3CB,2.9 nM
same,Kd,PIK3CD,150 nM
same,Kd,RET,> 10000 nM
O=C1Cc2cc(Nc3nc(NCc4cccc(S(=O)(=O)C(F)(F)F)c4)ncc3C(F)(F)F)ccc2N1,Kd,PAK4,> 10000 nM
same,Kd,PIM1,> 10000 nM
COc1ccc(S(=O)(=O)NC2CCN(c3cc(C)nc(Nc4cccc(C#N)c4)n3)CC2)cc1.O=C(O)C(F)(F)F [GSK1653539],Kd,PIK3CB,> 10000 nM
O=C(Nc1n[nH]c2cc(-c3cccc(F)c3)ccc12)C1CC1 [SB-735464],Kd,NLK,87 nM
Fc1ccc(-c2ncn(CCCN3CCOCC3)c2-c2ccccn2)cc1 [SB-211742],Kd,PRKCI,> 10000 nM
Cc1c(Cn2c(C)nn3c(=O)cc(N4CCOC(C)C4)nc23)cccc1C(F)(F)F (stereo not drawn) [GSK2344444],Kd,PIK3CB,0.67 nM
same,Kd,PIK3CD,80 nM
[2H]C([2H])(c1cccc(C(F)(F)F)c1C)n1ccn2c(=O)nc(N3CCOCC3)cc12 [GSK2336394],Kd,PIK3CB,51 nM
c1ccc(-c2cc(-c3c[nH]nc3-c3ccccn3)ccn2)cc1 [GW576604],Kd,RIPK2,7600 nM
Cc1nnc(-c2ccc3ncc(-c4ccc(S(C)=O)cc4)n3c2)o1 (stereo not drawn),Kd,PDGFRB,490 nM
NS(=O)(=O)c1cccc(-c2ccc3ncc(N4CCOCC4)nc3c2)c1 [GSK1535721],Kd,PIK4CB,860 nM
Cc1cccc(Cn2ccn3c(=O)cc(N4CCOCC4)nc23)c1 [GSK2297542],Kd,PIK3CB,23 nM
N#Cc1c(N2CCOCC2)sc(-c2ccn[nH]2)c1-c1ccc(Cl)cc1,Kd,PIK3CA,32 nM
same,Kd,PIK3CB,750 nM
O=C(NCCNc1ccnc(Nc2ccc(F)cc2)n1)Nc1ccccc1F [GSK1379880],Kd,PLK1,> 10000 nM
Cc1ccc(NC(=O)c2ccnc(N3CCN(C)CC3)c2)cc1-c1ccc(C(=O)NCC2CC2)cc1 [GW775604],Kd,PDGFRB,300 nM
COc1ccc(COc2cc(-n3cnc4ccccc43)sc2C(N)=O)cc1 [GSK1024304],Kd,PIK3CB,> 10000 nM
same,Kd,PLK1,37 nM
same,Kd,PLK2,250 nM
same,Kd,PLK3,380 nM
same,Kd,RIOK2,76 nM
Cc1nnc(-c2ccc3occ(-c4ccc(C(C)O)cc4)c3c2)o1 (stereo not drawn),Kd,PIM2,940 nM
same,Kd,RAF1,> 10000 nM
O=c1cc(N2CCOCC2)nc2n(Cc3cccc(C(F)(F)F)c3)ccn12 [GSK2297543],Kd,PIK3CB,140 nM
NS(=O)(=O)c1cccc(-c2ccc3nccc(-c4cccc(S(N)(=O)=O)c4)c3c2)c1 [GW867253],Kd,PIK3CG,81 nM
same,Kd,PIK4CB,32 nM
Cc1cn2c(=O)cc(N3CCOCC3)nc2n1Cc1cccc(Cl)c1Cl [GSK2334006],Kd,PIK3CB,2.4 nM
same,Kd,PIK3CD,120 nM
C[C@@H](Oc1cc(-n2cnc3ccc(NC(=O)NC(C)(C)C)cc32)sc1C(N)=O)c1ccccc1Cl [GSK346294],Kd,PLK1,7.3 nM
same,Kd,PLK2,77 nM
same,Kd,PLK3,150 nM
O=c1cc(N2CCOCC2)nc2n(Cc3cccc(F)c3)ccn12 [GSK2297430],Kd,PIK3CB,55 nM
